Laboratory results from PubChem BioAssay (Tox21).
Records with an inconclusive call do not appear. Active and inactive are the calls of the source. Unless noted, calls come from the whole dose curve.

Key:
[1] = Nuclear factor erythroid 2-related factor 2/antioxidant responsive element (Nrf2/ARE) small molecule agonists: qHTS cell viability counter screen in human keratinocytes (AID 1919968; active = well fitted curve in the direction sought with a large enough effect in the repeat runs; an effect the other way counts as inactive or inconclusive; note: nearly all actives have a fitted effect of over 55% in size)
Procedure, shortened: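 In human HaCaT keratinocytes stably expressing an ARE-driven luciferase, compound exposure lasted 23 h at 37 C under 5% CO2. Viable cells are quantified with a protease-based fluorogenic reagent (CellTiter-Fluor) read 1 h after addition.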

[2] = target: Gonadotropin-releasing hormone receptor (Homo sapiens) (UniProt P30968); experiment: Human gonadotropin-releasing hormone receptor (GnRHR) small molecule agonists, calcium flux assay in GnRHR-HEK293 cells (AID 1920063); note: nearly all actives have a fitted effect of over 35% in size
Gonadotropin-releasing hormone receptor (Homo sapiens), sequence (P30968 whole entry, looked up): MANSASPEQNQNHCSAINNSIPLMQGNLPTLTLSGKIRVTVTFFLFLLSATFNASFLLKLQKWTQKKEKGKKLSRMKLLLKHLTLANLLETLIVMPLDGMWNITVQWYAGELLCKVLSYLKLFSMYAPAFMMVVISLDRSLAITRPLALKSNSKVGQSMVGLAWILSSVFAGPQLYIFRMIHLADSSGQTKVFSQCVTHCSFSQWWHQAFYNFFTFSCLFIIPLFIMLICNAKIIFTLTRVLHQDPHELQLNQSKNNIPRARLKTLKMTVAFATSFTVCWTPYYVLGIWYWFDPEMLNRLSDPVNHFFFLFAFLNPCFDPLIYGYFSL
Procedure, shortened: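 Intracellular calcium rise is the read-out: engineered human GnRHR HEK293 cells, dye-loaded, are exposed to DMSO-dissolved compounds and fluorescence at Ex/Em 480/540 is tracked for 3 min.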

[3] = target: KiSS-1 receptor (Homo sapiens) (UniProt Q969F8); experiment: Human kisspeptin (KISS1R) small molecule agonists, calcium flux assay in KISS1R-HEK293 cells (AID 1920064; active = well fitted curve in the direction sought with a large enough effect in the repeat runs; an effect the other way counts as inactive or inconclusive)
KiSS-1 receptor (Homo sapiens), sequence (Q969F8 whole entry, looked up): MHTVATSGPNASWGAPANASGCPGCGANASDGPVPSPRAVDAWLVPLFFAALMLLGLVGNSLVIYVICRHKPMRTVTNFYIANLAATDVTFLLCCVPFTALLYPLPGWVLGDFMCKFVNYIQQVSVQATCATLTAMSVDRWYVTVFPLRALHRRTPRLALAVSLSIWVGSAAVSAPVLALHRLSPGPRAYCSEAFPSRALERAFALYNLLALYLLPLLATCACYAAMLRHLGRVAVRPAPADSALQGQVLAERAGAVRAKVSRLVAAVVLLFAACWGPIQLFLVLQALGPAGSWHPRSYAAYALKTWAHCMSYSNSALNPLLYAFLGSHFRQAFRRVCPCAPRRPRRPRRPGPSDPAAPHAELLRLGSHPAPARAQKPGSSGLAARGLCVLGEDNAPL
Procedure, shortened: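 Concentration-response testing used 15 concentrations in triplicate on human KISS1R-expressing HEK293 cells. Calcium-dependent fluorescence (Ex/Em 480/540) was followed kinetically for 3 min after compound transfer.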

[4] = G protein-coupled receptor (GPCR) small molecule agonists, calcium flux assay: HEK293 wild type cell line counter screen (AID 1920065)
Procedure, shortened: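 Fluorescence intensity signals activation. After overnight (18 h) culture and a 1 h calcium dye load at 37 C, compounds are added by pin tool and the plate read at 480/540 nm for 3 min in 1 s steps.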

[5] = p53 small molecule agonists, cell-based qHTS assay with human liver microsomes (AID 1963577);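 note: p53 response element beta-lactamase reporter cells with liver microsomes plus NADPH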
Procedure, shortened: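 Reporter activation was measured by LiveBLAzer fluorescence intensity in p53RE-bla cells, which had been exposed to compounds for 16 h at 37 C alongside 0.5 mg/mL human liver microsomes and 0.5 mg/mL NADPH (final concentrations).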

[6] = p53 small molecule agonists, cell-based qHTS assay with rat liver microsomes (AID 1963578)
Procedure, shortened: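 Compound in DMSO added to p53RE-bla cells 5 h post-plating; rat microsomes/NADPH 0.5 mg/mL final; 16 h, 37 C; LiveBLAzer 2 h RT.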

[7] = p53 small molecule agonists, cell-based qHTS assay with rat liver microsomes: qHTS cell viability counter screen (AID 1963580); note: nearly all actives have a fitted effect of over 45% in size
Procedure, shortened: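 Cytotoxicity counter screen: intracellular ATP read by CellTiter-Glo luminescence in the p53 reporter wells. HCT-116 p53RE-bla cells were treated for 16 h at 37 C alongside rat liver microsomes and NADPH, each 0.5 mg/mL final.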

[8] = p53 small molecule agonists, cell-based qHTS assay: qHTS cell viability counter screen (AID 1963581); note: nearly all actives have a fitted effect of over 45% in size
Procedure, shortened: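 Luminescence from CellTiter-Glo, reflecting ATP content, serves as the cytotoxicity measure; it is taken after the 2 h reporter substrate step in HCT-116 p53RE-bla cells dosed for 16 h at 37 C.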

[9] = target: 5-hydroxytryptamine receptor 2A (Homo sapiens) (UniProt P28223); experiment: 5-hydroxytryptamine receptor 2A (HTR2A) small molecule antagonists, cell-based qHTS assay (AID 1963586); note: nearly all actives have a fitted effect of over 45% in size
5-hydroxytryptamine receptor 2A (Homo sapiens), sequence (P28223 whole entry, looked up): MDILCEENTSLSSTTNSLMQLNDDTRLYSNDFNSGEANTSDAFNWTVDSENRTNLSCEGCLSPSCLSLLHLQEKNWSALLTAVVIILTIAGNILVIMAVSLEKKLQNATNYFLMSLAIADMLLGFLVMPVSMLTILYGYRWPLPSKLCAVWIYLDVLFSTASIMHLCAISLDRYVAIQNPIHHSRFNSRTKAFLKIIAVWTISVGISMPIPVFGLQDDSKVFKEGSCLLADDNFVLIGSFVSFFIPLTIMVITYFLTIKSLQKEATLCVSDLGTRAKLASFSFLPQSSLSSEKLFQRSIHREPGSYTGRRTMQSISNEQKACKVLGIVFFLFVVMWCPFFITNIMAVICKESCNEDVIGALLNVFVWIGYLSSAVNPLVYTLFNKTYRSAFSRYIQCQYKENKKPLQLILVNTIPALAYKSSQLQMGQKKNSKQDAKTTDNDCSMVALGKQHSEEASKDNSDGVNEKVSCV
Procedure, shortened: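 CHO cells stably expressing human HTR2A were plated for 18 h at 37 C, then loaded with calcium dye for 1 h. Compounds were preincubated 5 min at room temperature before DOI (4 nM solution) was added. Kinetic fluorescence was read for 3 min.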

[10] = target: 5-hydroxytryptamine receptor 2A (Homo sapiens) (UniProt P28223); experiment: 5-hydroxytryptamine receptor 2A (HTR2A) small molecule agonists, cell-based qHTS assay (AID 1963587); note: nearly all actives have a fitted effect of over 30% in size
Procedure, shortened: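 Kinetic calcium-flux fluorescence (2 min, 1 sec intervals) after compound addition in agonist mode. HTR2A-CHO cells were cultured 18 h, then dye-loaded 1 h at 37 C.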

[11] = target: Muscarinic acetylcholine receptor M1 (Homo sapiens) (UniProt P11229); experiment: Cholinergic receptor muscarinic 1 (CHRM1) small molecule antagonists, cell-based qHTS assay (AID 1963588); note: nearly all actives have a fitted effect of over 40% in size
Muscarinic acetylcholine receptor M1 (Homo sapiens), sequence (P11229 whole entry, looked up): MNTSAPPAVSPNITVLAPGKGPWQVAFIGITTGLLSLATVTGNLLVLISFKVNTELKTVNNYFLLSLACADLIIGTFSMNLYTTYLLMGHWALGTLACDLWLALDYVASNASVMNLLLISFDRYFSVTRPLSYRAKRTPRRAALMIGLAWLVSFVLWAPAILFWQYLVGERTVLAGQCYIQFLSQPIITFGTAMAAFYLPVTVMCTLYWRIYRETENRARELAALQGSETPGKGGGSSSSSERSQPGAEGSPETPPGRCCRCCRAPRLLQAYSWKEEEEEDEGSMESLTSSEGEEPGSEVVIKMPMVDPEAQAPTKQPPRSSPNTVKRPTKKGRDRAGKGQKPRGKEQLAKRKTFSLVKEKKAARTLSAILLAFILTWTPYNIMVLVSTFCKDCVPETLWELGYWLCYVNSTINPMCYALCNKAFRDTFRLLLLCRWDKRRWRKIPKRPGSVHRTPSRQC
Procedure, shortened: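 Compounds were tested at 15 concentrations in three independent runs. Dye-loaded CHRM1-CHO cells were exposed 5 min at room temperature before stimulation by acetylcholine added at 50nM. Intracellular calcium was read kinetically on FDSS for 3 min.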

[12] = target: Muscarinic acetylcholine receptor M1 (Homo sapiens) (UniProt P11229); experiment: Cholinergic receptor muscarinic 1 (CHRM1) small molecule agonists, cell-based qHTS assay (AID 1963589); note: nearly all actives have a fitted effect of over 35% in size
Procedure, shortened: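 Fluorescent calcium dye reports M1 activation in stably transfected CHO cells. Compounds, 15 concentrations, added after 1 h dye loading at 37 C; kinetic reading at 1 sec intervals.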

[13] = cAMP Responsive Elements (CRE) small molecule agonists, cell-based qHTS assay (AID 1963590)
Procedure, shortened: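 Compound exposure lasted 3 h at 37 C/5% CO2 in CRE-bla HEK 293T cells grown in assay medium with 10% dialyzed FBS and 25 mM HEPES. Reporter signal came from LiveBLAzer B/G FRET substrate, 2 h, room temperature.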

[14] = cAMP Responsive Elements (CRE) small molecule antagonists, cell-based qHTS assay (AID 1963591; active = well fitted inhibition curve with a large enough effect in the signal ratio in the repeat runs, not every such curve was filed as active; the % refers to the signal ratio)
Procedure, shortened: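 Stimulation used NKH477 at a final 0.25 uM for 3 h in compound-treated CRE-bla HEK293T cells, seeded 18 h beforehand. Reporter activity was measured with LiveBLAzer B/G FRET substrate after 2 h at room temperature.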

[15] = target: Beta-2 adrenergic receptor (Homo sapiens) (UniProt P07550); experiment: Adrenergic beta2 receptor (ADRB2) small molecule antagonists, cell-based qHTS assay (AID 1963592); note: series mostly up to about 92 µM; nearly all actives have a fitted effect of over 50% in size
Beta-2 adrenergic receptor (Homo sapiens), sequence (P07550 whole entry, looked up): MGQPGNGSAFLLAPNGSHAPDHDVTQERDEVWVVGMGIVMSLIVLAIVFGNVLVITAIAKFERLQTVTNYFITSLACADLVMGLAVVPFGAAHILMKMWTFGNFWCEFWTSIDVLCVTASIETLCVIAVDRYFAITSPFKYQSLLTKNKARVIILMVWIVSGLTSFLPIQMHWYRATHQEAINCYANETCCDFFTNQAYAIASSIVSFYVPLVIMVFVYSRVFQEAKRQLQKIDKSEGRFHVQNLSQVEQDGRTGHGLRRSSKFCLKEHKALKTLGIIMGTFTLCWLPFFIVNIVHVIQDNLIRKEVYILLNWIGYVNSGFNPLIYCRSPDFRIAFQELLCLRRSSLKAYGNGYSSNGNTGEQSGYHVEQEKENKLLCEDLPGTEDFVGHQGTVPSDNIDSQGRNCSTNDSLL
Procedure, shortened: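 Assay format: CHO-ADRB2 cells, 18-20hr seeding at 37C/5% CO2, then compound plus 1nM isoproterenol agonist mix for 0.5hr RT. Homogeneous time-resolved fluorescence cAMP detection after 1hr, expressed as 665/615 nm ratio.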

[16] = target: D(2) dopamine receptor (Homo sapiens) (UniProt P14416); experiment: Dopamine D2 receptor (DRD2) small molecule agonists, cell-based qHTS assay (AID 1963594); note: nearly all actives have a fitted effect of over 35% in size
D(2) dopamine receptor (Homo sapiens), sequence (P14416 whole entry, looked up): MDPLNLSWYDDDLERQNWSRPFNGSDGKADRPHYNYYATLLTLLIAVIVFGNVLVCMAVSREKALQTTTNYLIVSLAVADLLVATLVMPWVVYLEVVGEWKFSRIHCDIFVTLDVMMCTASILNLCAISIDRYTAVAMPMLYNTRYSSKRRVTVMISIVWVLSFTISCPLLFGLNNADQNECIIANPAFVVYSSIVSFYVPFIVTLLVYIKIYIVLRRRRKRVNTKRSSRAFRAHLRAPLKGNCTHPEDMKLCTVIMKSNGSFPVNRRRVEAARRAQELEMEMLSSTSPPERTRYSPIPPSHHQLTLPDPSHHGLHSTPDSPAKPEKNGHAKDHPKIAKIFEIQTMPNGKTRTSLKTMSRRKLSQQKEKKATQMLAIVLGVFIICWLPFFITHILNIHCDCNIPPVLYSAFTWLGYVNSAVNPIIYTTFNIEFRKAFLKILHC
Procedure, shortened: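 cAMP accumulation in DRD2-HEK293 cells measured by HTRF after 1 h detection; compounds added 10 min before NKH477 (200nM […]) forskolin-analogue stimulation, 30 min at room temperature, with Ro20-1724 present at 0.1 mM final.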

[17] = target: D(2) dopamine receptor (Homo sapiens) (UniProt P14416); experiment: Dopamine D2 receptor (DRD2) small molecule antagonists, cell-based qHTS assay (AID 1963595; active = well fitted inhibition curve with a large enough effect in the signal ratio in the repeat runs, with a control signal flat; the % refers to the signal ratio)
Procedure, shortened: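 Cells were plated and grown for 24 h at 37 °C. Ro20-1724 (0.1 mM final) went in first, then compound for 10 min. NKH477 (200 nM) with quinpirole (12 nM) followed for 30 min at RT, then HTRF detection reagents for 1 h.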

[18] = p53 small molecule agonists, cell-based qHTS assay with human liver microsomes: qHTS cell viability counter screen (AID 1963579); note: nearly all actives have a fitted effect of over 45% in size
Procedure, shortened: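 HLM-supplemented (0.5 mg/mL final) and NADPH-supplemented (0.5 mg/mL final) p53RE-bla cultures, 4,000 cells per well, were dosed with compounds in DMSO for 16 h at 37 C; luminescent ATP detection (CellTiter-Glo, 30 min, room temperature) quantified surviving cells.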

[19] = p53 small molecule agonists, cell-based qHTS assay (AID 1963582; active = well fitted activation curve with a large enough effect in the signal ratio in the repeat runs, not every such curve was filed as active; the % refers to the signal ratio)
Procedure, shortened: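 After plating, p53RE-bla cells sat 5 h in the incubator; compounds or DMSO vehicle were pinned in; a 16 h incubation at 37 C followed; FRET substrate was added and, 2 h later at RT, fluorescence was measured.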

[20] = target: Beta-2 adrenergic receptor (Homo sapiens) (UniProt P07550); experiment: Adrenergic beta2 receptor (ADRB2) small molecule agonists, cell-based qHTS assay (AID 1963593);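 note: CHO cells stably overexpressing human ADRB2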
Procedure, shortened: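 CHO cells stably over-expressing ADRB2 were plated overnight at 37C, then dosed with compounds plus a stimulation mix containing 100uM IBMX and 25uM Ro-20-1724 for 0.5hr at room temperature. cAMP was measured by HTRF competition, 1hr.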
% is set by controls: 0 for no effect and ±100 for the full control effect.

CCCCCCCCCCCCCCCBr
inactive: Potency [1] | Potency [2] | Potency [3] | Potency [4] | Potency [5] | Potency [6] | Potency [7] | Potency [8] | Potency [9] | Potency [10] | Potency [11] | Potency [12] | Potency [13] | Potency [14] | Potency [15] | Potency [16] | Potency [17]

O=C(c1ccc(O)cc1)c1ccc(O)c(O)c1O
inactive: Potency [1] | Potency [2] | Potency [3] | Potency [4] | Potency [6] | Potency [18] | Potency [7] | Potency [8] | Potency [19] | Potency [10] | Potency [11] | Potency [12]

CCCCCCCCCCCC(=O)OCC(O)CO (stereo not given)
inactive: Potency [1] | Potency [2] | Potency [3] | Potency [4] | Potency [18] | Potency [7] | Potency [8] | Potency [9] | Potency [11] | Potency [12] | Potency [14] | Potency [15] | Potency [20] | Potency [16] | Potency [17]

BrCc1cccc(Oc2ccccc2)c1
inactive: Potency [1] | Potency [2] | Potency [3] | Potency [4] | Potency [18] | Potency [7] | Potency [8] | Potency [9] | Potency [10] | Potency [11] | Potency [12] | Potency [13] | Potency [14] | Potency [15] | Potency [16] | Potency [17]

CCCCCCCCC(=O)OCC(C)OC(=O)CCCCCCCC (stereo not given)
inactive: Potency [1] | Potency [2] | Potency [3] | Potency [4] | Potency [18] | Potency [7] | Potency [8] | Potency [9] | Potency [12] | Potency [13] | Potency [15] | Potency [16] | Potency [17]

COC(=O)c1ccccc1OC
inactive: Potency [1] | Potency [2] | Potency [3] | Potency [4] | Potency [18] | Potency [7] | Potency [8] | Potency [9] | Potency [10] | Potency [11] | Potency [12] | Potency [13] | Potency [14] | Potency [15] | Potency [20] | Potency [16] | Potency [17]

CC(C)CCCCCCN
inactive: Potency [1] | Potency [2] | Potency [3] | Potency [4] | Potency [6] | Potency [18] | Potency [7] | Potency [19] | Potency [9] | Potency [10] | Potency [11] | Potency [12] | Potency [13] | Potency [14] | Potency [15] | Potency [16] | Potency [17]

CC(C)N1C(=O)c2ccccc2C1=O
inactive: Potency [1] | Potency [2] | Potency [3] | Potency [4] | Potency [6] | Potency [18] | Potency [8] | Potency [19] | Potency [9] | Potency [10] | Potency [11] | Potency [12] | Potency [13] | Potency [15] | Potency [20] | Potency [16] | Potency [17]

CC(CN)CCCN (stereo not given)
inactive: Potency [1] | Potency [2] | Potency [3] | Potency [4] | Potency [6] | Potency [18] | Potency [7] | Potency [19] | Potency [9] | Potency [10] | Potency [11] | Potency [12] | Potency [13] | Potency [14] | Potency [15] | Potency [16] | Potency [17]

CCN(CCC#N)c1ccc(N=Nc2c(Cl)cc([N+](=O)[O-])cc2Cl)cc1
inactive: Potency [1] | Potency [2] | Potency [3] | Potency [4] | Potency [18] | Potency [7] | Potency [8] | Potency [19] | Potency [9] | Potency [10] | Potency [11] | Potency [13] | Potency [14] | Potency [15] | Potency [16] | Potency [17]

CC(C)OC(=O)CCC(=O)OC(C)C
inactive: Potency [1] | Potency [2] | Potency [3] | Potency [4] | Potency [6] | Potency [7] | Potency [8] | Potency [19] | Potency [10] | Potency [11] | Potency [12] | Potency [14] | Potency [15] | Potency [16] | Potency [17]

O=C(N[C@H](CO)[C@H](O)c1ccc([N+](=O)[O-])cc1)C(Cl)Cl
inactive: Potency [1] | Potency [2] | Potency [3] | Potency [4] | Potency [6] | Potency [7] | Potency [8] | Potency [13] | Potency [14] | Potency [15] | Potency [17]

CC1=CC(=C(c2ccc(N)cc2)c2ccc(N)cc2)C=CC1=N
inactive: activity change, negative = cytotoxicity [1] -10.2% [at 8.39 µM] | activity change [2] -1.28% [at 5.22 µM, hits give high values] | activation [3] 0.102% [at 6.97 µM] | activation [4] -0.23% [at 5.23 µM] | activation [6] -2.26% [at 5.99 µM] | activity change, negative = cytotoxicity [18] -13.2% [at 5.99 µM] | activity change, negative = cytotoxicity [8] -0.979% [at 5.99 µM] | activation [19] -2.87% [at 5.99 µM] | activity, negative = inhibition [9] 14.5% [at 5.62 µM] | activation [10] 2.32% [at 7.02 µM] | activity, negative = inhibition [11] -8.08% [at 5.58 µM] | activation [12] -0.812% [at 6.97 µM] | activation [13] -0.0749% [at 8.39 µM] | activity change, negative = inhibition [15] -4.98% [at 8.39 µM] | activation [20] -33.8% [at 8.39 µM] | activation [16] -0.554% [at 8.39 µM] | activity change, negative = inhibition [17] 0.406% [at 8.38 µM]
